# Assay outcomes deposited in PubChem BioAssay by NMMLSC.
# RGS16-Gao: modulators of RGS16 binding to Galphao, primary screen, biochemical, human proteins, multiplexed bead flow cytometry | bead-based flow cytometry RGS16-Galphao binding, fluorescence; actives lie on both sides | 220,000 compounds, 0.38% hits | binding response (% of control), % at 10 µM | Regulator of G-protein signaling 16 (Homo sapiens) + Guanine nucleotide-binding protein … | AID 1441, 2008;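 further: Galphao activated by GDP with aluminum fluoride before binding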
# GSH fluor: compound fluorescence on glutathione beads, profiling panel, artefact control, biophysical, 488/530 nm, flow cytometry. fluorescence (KMESF) at 10 µM. AID 1776, 2009. 190,000 compounds, 0.25% hits. GSH beads flow cytometry, compound fluorescence 488/530 nm; stronger effect = higher value; in the data active means fluorescence above about 89;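 further: glutathione beads carrying GST-tagged Bcl family fusion proteins plus one bare bead set; values are compound well signal with DMSO vehicle wells as background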
# Avidin fluor: green autofluorescence of compounds with avidin beads – biophysical, 488/530 nm, flow cytometry, artefact control, profiling panel | compound fluorescence 488/530 nm; stronger effect = higher value | fluorescence (KMESF) at 10 µM | 220,000 compounds, 0.38% hits | AID 1775, 2009; in the data active means fluorescence above about 47
# RGS7-Gao reg: RGS7-Galphao binding modulators, primary screen, biochemical, multiplexed bead flow cytometry. AID 1439, 2008. Guanine nucleotide-binding protein G(o) subunit alpha (Homo sapiens), P09471. binding response (% of control), % at 10 µM. actives lie on both sides. 220,000 compounds, 0.35% hits; in the data active means binding response below about 49% or above about 150%; inconclusive means no clear call, values can overlap the other calls; inactive means in between;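 further: fluorescent Galphao held in activated GDP-AlF4 state binding bead-coupled RGS7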
# Target sequence (P09471 whole entry, looked up): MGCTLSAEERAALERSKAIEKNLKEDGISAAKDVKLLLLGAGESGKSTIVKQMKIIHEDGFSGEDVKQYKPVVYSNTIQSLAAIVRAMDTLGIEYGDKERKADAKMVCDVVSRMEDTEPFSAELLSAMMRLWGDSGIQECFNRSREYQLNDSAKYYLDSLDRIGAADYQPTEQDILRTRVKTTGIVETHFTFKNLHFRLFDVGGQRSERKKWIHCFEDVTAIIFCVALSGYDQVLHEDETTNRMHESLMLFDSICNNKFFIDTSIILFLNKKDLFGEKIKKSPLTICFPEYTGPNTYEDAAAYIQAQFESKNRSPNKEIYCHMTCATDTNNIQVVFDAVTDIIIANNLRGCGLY
# RGS8-Gao: RGS8-Galphao binding modulators, primary screen, biochemical, multiplexed bead flow cytometry. AID 1423, 2008. 220,000 compounds, 0.34% hits. actives lie on both sides. response (percent of control binding), % at 10 µM; in the data active means response below about 60% or above about 140%; inactive means in between;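 further: Galphao activated as the GDP aluminium fluoride complex binding bead-coupled RGS8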
# RGS4-Gao reg: modulators of RGS4 binding to Galphao, primary screen, biochemical, multiplexed bead flow cytometry | Guanine nucleotide-binding protein G(o) subunit alpha (Homo sapiens), P09471 | actives lie on both sides | binding response (% of control), % at 10 µM | 220,000 compounds, 0.33% hits | AID 1415, 2008; in the data active means binding response below about 49% or above about 150%; inactive means in between;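 further: fluorescent Galphao activated with aluminum fluoride binding bead-coupled RGS4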
# RGS-Gao: modulators of RGS–Galpha-o binding, primary screen, biochemical, multiplexed beads, flow cytometry, RGS4/7/8/16/19. AID 1504, 2009. 1,600 compounds, 99% hits. RGS4–Galpha-o binding response, % at 10 µM. multiplexed bead flow cytometry. shares compounds with RGS16-Gao;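 further: fluorescently labeled Galpha-o bound to GDP with aluminium fluoride binding biotinylated RGS beads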
# Target sequence (P09471 whole entry, looked up): as above
# Target sequence (P49798 whole entry, looked up): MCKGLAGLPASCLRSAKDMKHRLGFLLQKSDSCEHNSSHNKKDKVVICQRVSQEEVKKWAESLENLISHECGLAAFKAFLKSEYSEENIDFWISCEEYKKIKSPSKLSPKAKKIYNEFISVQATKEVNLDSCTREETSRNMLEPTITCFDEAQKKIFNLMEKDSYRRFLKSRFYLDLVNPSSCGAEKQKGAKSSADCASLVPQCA
# Avidin counter: disruption of biotin probe capture by avidin, counter-screen for RGS protein interaction modulators, biochemical, flow cytometry, bead-based. AID 1783, 2009. 1,700 tested, under 10 active. streptavidin beads, fluorescein-biotin binding. shares compounds with RGS16-Gao. inhibition, % at 10 µM;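 active means inhibition above 50%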;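 further: median green fluorescence of gated singlet beads compared with DMSO control wells; 0% = DMSO wells and 100% = complete loss of bead fluorescence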
# RGS8-Gao single: RGS8-Galphao binding modulators, confirmation, biochemical, multiplexed bead flow cytometry, single concentration; shares compounds with RGS16-Gao; bead-based flow cytometry RGS8-Galphao binding, fluorescence; actives lie on both sides; binding response (% of control), % at 10 µM; 1,700 compounds, 3% hits; AID 1836, 2009; in the data active means binding response below about 72% or above about 130%; inactive means in between;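 further: Galphao activated as GDP AlF4 complex before binding bead RGS8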
# RGS7-Gao confirm: RGS7-Galphao binding modulators, confirmation, biochemical, multiplexed bead flow cytometry, single concentration; response (percent of control binding), % at 10 µM; bead-based flow cytometry RGS7-Galphao binding; actives lie on both sides; shares compounds with RGS16-Gao; 1,700 compounds, 7.8% hits; in the data active means response below about 75% or above about 130%; inactive means in between;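 further: fluorescent Galphao activated with GDP and aluminum fluoride binding bead-coupled RGS7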
# RGS16-Gao conf: modulators of RGS16-Galphao protein binding, confirmation, biochemical, single concentration, multiplexed bead flow cytometry | shares compounds with RGS16-Gao | bead-based flow cytometry; actives lie on both sides | response (% of control binding), % at 10 µM | 1,700 compounds, 4% hits; in the data active means response below about 74% or above about 130%; inactive means in between;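 further: Galphao activated as the GDP aluminium fluoride complex binding bead-coupled RGS16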
# RGS4-Gao confirm: modulators of RGS4-Galphao protein binding, confirmation, biochemical, single concentration, multiplexed bead flow cytometry; shares compounds with RGS16-Gao; actives lie on both sides; binding response (% of control), % at 10 µM; 1,700 compounds, 4% hits; AID 1840, 2009; in the data active means binding response below about 74% or above about 130%; inactive means in between
# RGS19-Gao single: regulators of RGS19-Galphao binding, confirmation, biochemical, single point, multiplexed bead flow cytometry; shares compounds with RGS16-Gao; 1,700 compounds, 5% hits; bead-based flow cytometry RGS19-Galphao binding; actives lie on both sides; response (percent of control binding), % at 10 µM; AID 1841, 2009; in the data active means response below about 50% or above about 160%; inactive means in between;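 further: 100% = no compound control and 0% = blank background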
# An asterisk follows results filed as active; ? = inconclusive; · = no result given; [ ] = dose if it differs, or a comment. This is a sample that favours compounds with a hit; in the whole collection about 1.2% have one here. Unless noted, how the calls were made is not given here.
SMILES,RGS16-Gao,GSH fluor,Avidin fluor,RGS7-Gao reg,RGS8-Gao,RGS4-Gao reg,RGS-Gao,Avidin counter,RGS8-Gao single,RGS7-Gao confirm,RGS16-Gao conf,RGS4-Gao confirm,RGS19-Gao single
Nc1nc(SCC(=O)Nc2cc(C(F)(F)F)ccc2N2CCOCC2)n[nH]1,16*,15,1,24*,18*,29*,·,1,103,104,102,99,99
COC(=O)Cc1c(C)nc2nc(NCc3ccc(Cl)cc3)[nH]n2c1=O,178*[activator],15,86*,151*[activator],118,155*[activator],·,2,100,100,102,100,89
CC1=C(C#N)C(=O)NC(=O)/C1=C/c1ccc(-c2ccc(S(N)(=O)=O)cc2)o1,97,10,11,?,93,103,·,·,·,·,·,·,·
O=c1cc(CN2CCC3(CC2)OCCO3)c2c(ccc3ccccc32)o1,98,8,10,103,102,99,·,·,·,·,·,·,·
CCN(CC)S(=O)(=O)c1ccc(N2CCOCC2)c(NC(=O)c2cnccn2)c1,105,11,4,101,100,101,·,·,·,·,·,·,·
Cc1cc(C(=O)Nn2c(C)nc3ccccc3c2=O)ccc1[N+](=O)[O-],95,12,12,101,99,95,·,·,·,·,·,·,·
CC1(C)CC(=O)C=C(NNC(=O)c2ccccc2)C1,8.0*,21,-2,9.9*,14*,4.6*,·,-1,103,103,103,103,96
CCOc1ccc(N2C(=O)C3C(c4ccc(O)cc4)NC(CCSC)(C(=O)OC)C3C2=O)cc1 (stereo unspecified),105,12,21,100,103,101,·,·,·,·,·,·,·
COc1ccc(-n2nc(C(=O)NCC(=O)Nc3ccccn3)c3ccccc3c2=O)cc1Cl,161,19,40,110,106,167*[activator],·,2,102,98,100,96,102
OC(COc1ccc(Br)cc1)CN1CCOCC1 (stereo unspecified),·,41,·,·,·,·,·,3,104,101,108,101,101
Cc1ccc(NC(=O)CSc2nnc(CN3CCOCC3)n2C)cc1C,101,21,6,95,102,93,·,·,·,·,·,·,·
CCCCn1c(SCC(=O)N(C)C2CCS(=O)(=O)C2)nc2cc(S(N)(=O)=O)ccc21 (stereo unspecified),103,·,8,?,102,102,·,·,·,·,·,·,·
COc1ccccc1/C=C/C=C1\Oc2c(ccc(O)c2CN2CCN(CCO)CC2)C1=O,284,15,127*,246*[activator],146*[activator],218*[activator],·,1,104,107,101,101,80
CCNC(=O)c1c(NC(=O)C2COc3ccccc3O2)sc2c1CCCC2 (stereo unspecified),-528,22,3,155*[activator],185*[activator],170*[activator],·,0,105,110,104,105,95
C#CCNC(=O)C1=C[C@@H](C2CC2)[C@H](CCCO)[C@@H](OCC)O1,0.9*,19,-1,-5.5*,8.9*,4.8*,·,-2,103,104,100,103,94
CCOC(=O)c1cc2c(=O)n3ccccc3nc2n(Cc2ccco2)c1=NC(=O)c1ccc(OC)cc1OC,101,10,12,96,100,98,·,·,·,·,·,·,·
CC(C)C(NC(=O)c1ccccc1)c1nnc(SCC(=O)Nc2nccs2)n1C (stereo unspecified),133,11,30,104,108,105,·,·,·,·,·,·,·
N#C/C(=C\c1sc(N2CCOCC2)nc1-c1ccccc1)C(=O)Nc1cccc2ccccc12,105,12,312*,417*[activator],90,141,141*,·,·,·,·,·,·
Cc1nc2ccccc2c(=O)n1NC(=O)c1cccnc1Cl,97,11,6,96,101,101,·,·,·,·,·,·,·
Cc1cc(C(=O)N2CCN(CCc3ccccc3)CC2)no1,303*[activator],30,·,224*[activator],172*[activator],227*[activator],·,1,93,58*,70*,73*,39*
CC(=O)c1ccc(N2CCN(C(=O)c3ccc(Cn4c(=S)[nH]c5ccc(N6CCOCC6)cc5c4=O)cc3)CC2)cc1,110,9,26,104,106,102,·,·,·,·,·,·,·
CCOC(=S)NC(=O)c1sc2ccccc2c1Cl,112,17,9,103,105,103,·,·,·,·,·,·,·
CCC(=O)Nc1sc2c(c1C(N)=O)CCC2,-7.4*,22,-2,7.2*,12*,16*,·,-1,107,102,108,101,107
CCOC(=O)CC(=O)CSCC(=O)Nc1ccc(C)cc1,36,19,4,43*,57*,47*,·,0,105,107,105,106,102
Cc1nn(-c2ccccc2)c(C)c1NC(=O)c1cccs1,-7.9*,10,9,88,80,82,82*,0,101,103,100,103,101
